Test results from PubChem BioAssay AID1159580 (chemical genetic matrix, 2015).
Several values for one entry are separate records, joined by “and”; a condition that tells them apart may be missing. Equal entries are not always repeated. In all, about 5,500 compounds went through this assay and about 2,000 (36%) were called active. Not shown: some 18% with an inconclusive outcome. Rule as the data show it: active = normalized growth mostly below about 0.91 (no sharp cut-off); inconclusive = no clear call, values can overlap the other calls; inactive = mostly above about 0.92. This is one part of the list.

Test: chemical genetic growth profiling, strain panel (AID 1159580);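 also: tested at 20 µM; growth read once vehicle control cultures reached saturation at 30 °C; 1 = growth at the plate median or of vehicle wells; lower values mean less growth of the strain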
Conditions: S. cerevisiae deletion strains, growth OD

Measured: normalized growth

Cc1ccc(C(=O)c2ccc(CC(=O)O)n2C)cc1
inactive: locus YAL021C, strain ccr4, stronger effect = lower value 1.03 | locus YAL026C, strain drs2, stronger effect = lower value 1.02 | locus YAL030W, strain snc1, stronger effect = lower value 1.01 | locus YBL061C, strain skt5, stronger effect = lower value 1.01 | locus YBR009C, strain hhf1, stronger effect = lower value 0.973 | locus YBR021W, strain FUR4, stronger effect = lower value 1.01 | locus YBR023C, strain chs3, stronger effect = lower value 1 | locus YBR229C, strain ROT2, stronger effect = lower value 1 | locus YBR231C, strain swc5, stronger effect = lower value 1.02 | locus YBR279W, strain paf1, stronger effect = lower value 1 | locus YCL011C, strain gbp2, stronger effect = lower value 0.999 | locus YCL016C, strain dcc1, stronger effect = lower value 0.996 | locus YCL029C, strain bik1, stronger effect = lower value 0.968 | locus YCL061C, strain MRC1, stronger effect = lower value 0.995 | locus YCL069W, strain vba3, stronger effect = lower value 0.986 | locus YCR088W, strain abp1, stronger effect = lower value 1 | locus YDL005C, strain med2, stronger effect = lower value 1.03 | locus YDL035C, strain GPR1, stronger effect = lower value 1.01 | locus YDL040C, strain nat1, stronger effect = lower value 1.01 | locus YDL074C, strain BRE1, stronger effect = lower value 1.01 | locus YDL101C, strain DUN1, stronger effect = lower value 1.01 | locus YDL134C, strain PPH21, stronger effect = lower value 0.996 | locus YDL185W, strain tfp1, stronger effect = lower value 0.977 | locus YDL192W, strain arf1, stronger effect = lower value 0.98 | locus YDR001C, strain nth1, stronger effect = lower value 1 | locus YDR069C, strain doa4, stronger effect = lower value 0.999 | locus YDR101C, strain arx1, stronger effect = lower value 0.985 | locus YDR137W, strain rgp1, stronger effect = lower value 1 | locus YDR150W, strain NUM1, stronger effect = lower value 1.01 | locus YDR159W, strain sac3, stronger effect = lower value 0.956 | locus YDR162C, strain NBP2, stronger effect = lower value 0.995 | locus YDR195W, strain ref2 1.03 | locus YDR297W, strain sur2, stronger effect = lower value 0.991 | locus YDR318W, strain mcm21, stronger effect = lower value 0.956 | locus YDR334W, strain swr1, stronger effect = lower value 1.01 | locus YDR335W, strain msn5, stronger effect = lower value 1.01 | locus YDR388W, stronger effect = lower value 0.972 | locus YDR392W, strain spt3, stronger effect = lower value 0.88 | locus YDR502C, strain sam2, stronger effect = lower value 0.97 | locus YEL003W, strain gim4, stronger effect = lower value 1.01 | locus YEL037C, strain rad23, stronger effect = lower value 0.999 | locus YEL061C, strain CIN8 (second series), stronger effect = lower value 0.999 | locus YEL061C, strain CIN8, stronger effect = lower value 0.998 | locus YER015W, strain faa2, stronger effect = lower value 1.01 | locus YER016W, strain bim1, stronger effect = lower value 0.999 | locus YER110C, stronger effect = lower value 0.969 | locus YER111C, strain swi4, stronger effect = lower value 1.01 | locus YER155C, strain BEM2 (second series), stronger effect = lower value 0.957 | locus YER155C, strain BEM2, stronger effect = lower value 0.996 | locus YER167W, strain BCK2, stronger effect = lower value 0.998 | locus YFR010W, strain ubp6, stronger effect = lower value 0.997 | locus YGL078C, strain dbp3, stronger effect = lower value 0.977 | locus YGL086W, strain mad1, stronger effect = lower value 0.985 | locus YGL167C, strain pmr1, stronger effect = lower value 1.01 | locus YGL173C, strain kem1, stronger effect = lower value 0.985 | locus YGL227W, strain vid30, stronger effect = lower value 1 | locus YGL240W, strain doc1, stronger effect = lower value 1.01 | locus YGL248W, strain PDE1, stronger effect = lower value 1.02 | locus YGL253W, strain hxk2, stronger effect = lower value 0.992 | locus YGR078C, strain PAC10, stronger effect = lower value 1 | locus YGR135W, strain pre9, stronger effect = lower value 0.97 | locus YGR229C, strain SMI1, stronger effect = lower value 1.01 | locus YGR252W, strain gcn5, stronger effect = lower value 0.975 | locus YHR013C, strain ard1, stronger effect = lower value 1.03 | locus YHR027C, strain rpn1, stronger effect = lower value 1.01 | locus YHR030C, strain SLT2, stronger effect = lower value 1 and 0.957 | locus YHR079C, strain IRE1 (second series), stronger effect = lower value 0.964 | locus YHR079C, strain IRE1, stronger effect = lower value 0.976 | locus YHR094C, strain hxt1, stronger effect = lower value 0.973 | locus YHR129C, strain ARP1, stronger effect = lower value 1 | locus YHR142W, strain chs7, stronger effect = lower value 1.02 | locus YHR200W, strain rpn10, stronger effect = lower value 0.979 | locus YIL066C, strain RNR3, stronger effect = lower value 1 | locus YIL073C, strain SPO22, stronger effect = lower value 0.924 | locus YIL125W, strain kgd1, stronger effect = lower value 0.985 | locus YIR030C, strain dcg1, stronger effect = lower value 0.978 | locus YJL092W, strain hpr5, stronger effect = lower value 1.02 | locus YJL095W, strain BCK1 (second series), stronger effect = lower value 1.02 | locus YJL095W, strain BCK1, stronger effect = lower value 1.01 and 0.969 | locus YJL115W, strain asf1, stronger effect = lower value 1.03 | locus YJL129C, strain trk1, stronger effect = lower value 1.02 | locus YJL134W, strain LCB3, stronger effect = lower value 1 | locus YJL154C, strain vps35, stronger effect = lower value 1.01 | locus YJL164C, strain tpk1, stronger effect = lower value 0.997 | locus YJL166W, strain qcr8, stronger effect = lower value 1.02 | locus YJL168C, strain set2, stronger effect = lower value 0.975 | locus YJL187C, strain SWE1 (second series), stronger effect = lower value 1 | locus YJR043C, strain POL32, stronger effect = lower value 0.995 | locus YJR066W, strain TOR1, stronger effect = lower value 0.929
